Measured values: the supplement of paper PMC10849652
The full data set covers some 8,800 targets. This sample favours those with a hit. About 0.5% of all pairs of compound and target were hits. Unmarked numbers belong to inactive results.

What was measured:
Assay in all cases: log2 fold change, soluble protein after heating vs DMSO (PISA); higher = thermal stabilisation; K562 lysate, 10 uM; active = over 0.2 and 3.5 SD of the protein, either way, in both replicates (recomputed)
nilotinib = compound: Cc1cn(-c2cc(NC(=O)c3ccc(C)c(Nc4nccc(-c5cccnc5)n4)c3)cc(C(F)(F)F)c2)cn1 [nilotinib]
Method in brief: (§1)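 K562 pellets were dounce-homogenised in PBS pH 7.4 containing 1 mM MgCl2, and the crude extract, at 1 mg/mL protein, was exposed to 10 μM compound for 30 min. Aliquots were heated for 3 min across 48°C-58°C, pooled, brought to 0.5% NP-40 at 4°C and spun at 21,000xg for 90 min, with the supernatant taken as soluble protein. TMTpro 16plex LC-MS/MS with equalised channel sums quantified that protein. Values are log-two fold changes in thermal stability relative to solvent controls, taken from duplicates.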

[1] = compound: Cc1nc(Nc2n[nH]c3c2CN(C(=O)N[C@H](CN(C)C)c2ccccc2)C3(C)C)c2sccc2n1
Method in brief: as §1

dasatinib = compound: Cc1nc(Nc2ncc(C(=O)Nc3c(C)cccc3Cl)s2)cc(N2CCN(CCO)CC2)n1 [dasatinib]
Method in brief: as §1

[2] = compound: Cc1ncc(-c2ccnc(Nc3ccc(S(C)(=O)=O)cc3)n2)n1C(C)C
Method in brief: as §1

[3] = compound: Cn1cc(-c2ccc3c(c2)CCN3C(=O)Cc2cccc(C(F)(F)F)c2)c2c(N)ncnc21
Method in brief: as §1

quisinostat = compound: Cn1cc(CNCC2CCN(c3ncc(C(=O)NO)cn3)CC2)c2ccccc21 [quisinostat]
Method in brief: as §1

tipifarnib = compound: Cn1cncc1[C@@](N)(c1ccc(Cl)cc1)c1ccc2c(c1)c(-c1cccc(Cl)c1)cc(=O)n2C [tipifarnib]
Method in brief: as §1

[4] = compound: NC(=O)Nc1cc(-c2cccc(F)c2)sc1C(=O)N[C@H]1CCCNC1
Method in brief: as §1

[5] = compound: NC(=O)c1cnc(N[C@@H]2CCCC[C@@H]2N)nc1Nc1cccc(-n2nccn2)c1
Method in brief: as §1

[6] = compound: NC1(c2ccc(-c3nc4ccn5c(=O)[nH]nc5c4cc3-c3ccccc3)cc2)CCC1
Method in brief: as §1

[7] = compound: NCC(=O)Nc1ccc(-n2nc(C(F)(F)F)cc2-c2ccc3c(ccc4ccccc43)c2)cc1
Method in brief: as §1

vorinostat = compound: O=C(CCCCCCC(=O)Nc1ccccc1)NO [vorinostat]
Method in brief: as §1

silmitasertib = compound: O=C(O)c1ccc2c(c1)nc(Nc1cccc(Cl)c1)c1ccncc12 [silmitasertib]
Method in brief: as §1

[8] = compound: O=C1NC(=O)C(c2cnc3ccccn23)=C1c1cn2c3c(cc(F)cc13)CN(C(=O)N1CCCCC1)CC2
Method in brief: as §1

entospletinib = compound: c1cn2cc(-c3ccc4cn[nH]c4c3)nc(Nc3ccc(N4CCOCC4)cc3)c2n1 [entospletinib]
Method in brief: as §1

Chain of UniProt Q9UJC5 (Q9UJC5 whole entry, looked up): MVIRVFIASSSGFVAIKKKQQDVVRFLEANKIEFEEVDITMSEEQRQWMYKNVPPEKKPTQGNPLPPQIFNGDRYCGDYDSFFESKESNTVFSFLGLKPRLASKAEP
Chain of UniProt P61011 (P61011 whole entry, looked up): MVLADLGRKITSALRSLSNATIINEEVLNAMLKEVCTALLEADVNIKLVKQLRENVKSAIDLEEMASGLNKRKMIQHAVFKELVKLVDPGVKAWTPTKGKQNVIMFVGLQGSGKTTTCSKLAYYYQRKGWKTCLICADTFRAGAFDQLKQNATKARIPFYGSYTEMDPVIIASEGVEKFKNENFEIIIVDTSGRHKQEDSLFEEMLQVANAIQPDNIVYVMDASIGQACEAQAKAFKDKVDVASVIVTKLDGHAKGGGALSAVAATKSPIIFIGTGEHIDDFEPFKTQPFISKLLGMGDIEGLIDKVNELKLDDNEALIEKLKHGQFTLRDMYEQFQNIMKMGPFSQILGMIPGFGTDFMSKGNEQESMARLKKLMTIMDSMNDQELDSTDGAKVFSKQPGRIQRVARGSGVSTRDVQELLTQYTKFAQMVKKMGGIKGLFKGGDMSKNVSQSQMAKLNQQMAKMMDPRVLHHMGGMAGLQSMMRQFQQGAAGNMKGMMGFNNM
Chain of UniProt Q13242 (Q13242 whole entry, looked up): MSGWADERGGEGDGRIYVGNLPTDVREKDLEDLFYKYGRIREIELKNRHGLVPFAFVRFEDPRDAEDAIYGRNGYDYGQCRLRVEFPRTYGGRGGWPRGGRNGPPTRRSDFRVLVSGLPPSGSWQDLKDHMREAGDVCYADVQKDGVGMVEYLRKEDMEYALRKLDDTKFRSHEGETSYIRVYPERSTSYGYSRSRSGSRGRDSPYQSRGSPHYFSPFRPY
Chain of UniProt Q92844 (Q92844 whole entry, looked up): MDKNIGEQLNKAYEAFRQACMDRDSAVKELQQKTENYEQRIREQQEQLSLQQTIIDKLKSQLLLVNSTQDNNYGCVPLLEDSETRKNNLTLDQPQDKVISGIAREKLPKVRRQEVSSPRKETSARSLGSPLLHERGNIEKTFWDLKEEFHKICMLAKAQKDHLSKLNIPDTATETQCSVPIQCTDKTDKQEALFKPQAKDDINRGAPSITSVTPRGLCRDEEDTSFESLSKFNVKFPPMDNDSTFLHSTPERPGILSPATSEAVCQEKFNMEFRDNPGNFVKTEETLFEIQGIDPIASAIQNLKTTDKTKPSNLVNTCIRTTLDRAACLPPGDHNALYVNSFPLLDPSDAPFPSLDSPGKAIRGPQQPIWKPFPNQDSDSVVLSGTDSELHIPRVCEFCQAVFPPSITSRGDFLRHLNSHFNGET
Chain of UniProt Q9P289 (Q9P289 whole entry, looked up): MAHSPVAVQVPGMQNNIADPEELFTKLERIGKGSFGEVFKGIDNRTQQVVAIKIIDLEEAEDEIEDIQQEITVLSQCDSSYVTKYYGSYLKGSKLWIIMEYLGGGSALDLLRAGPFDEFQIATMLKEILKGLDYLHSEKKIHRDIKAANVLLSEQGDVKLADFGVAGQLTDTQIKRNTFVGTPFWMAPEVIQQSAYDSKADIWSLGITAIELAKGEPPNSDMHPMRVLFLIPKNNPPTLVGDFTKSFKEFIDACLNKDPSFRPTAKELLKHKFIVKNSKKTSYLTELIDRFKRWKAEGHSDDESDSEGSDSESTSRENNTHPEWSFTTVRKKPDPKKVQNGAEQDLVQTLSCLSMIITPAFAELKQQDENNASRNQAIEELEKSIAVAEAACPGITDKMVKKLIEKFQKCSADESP
Chain of UniProt Q9NYA1 (Q9NYA1 whole entry, looked up): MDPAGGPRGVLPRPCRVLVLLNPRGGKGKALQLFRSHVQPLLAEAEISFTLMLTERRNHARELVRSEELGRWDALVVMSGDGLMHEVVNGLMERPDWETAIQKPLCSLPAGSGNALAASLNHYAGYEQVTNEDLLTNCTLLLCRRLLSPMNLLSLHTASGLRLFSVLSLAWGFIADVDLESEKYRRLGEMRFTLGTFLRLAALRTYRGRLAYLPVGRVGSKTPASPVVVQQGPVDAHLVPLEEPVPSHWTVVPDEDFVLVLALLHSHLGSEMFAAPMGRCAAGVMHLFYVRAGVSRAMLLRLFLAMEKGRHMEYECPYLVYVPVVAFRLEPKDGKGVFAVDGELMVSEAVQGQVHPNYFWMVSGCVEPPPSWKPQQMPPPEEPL
Chain of UniProt Q13043 (Q13043 whole entry, looked up): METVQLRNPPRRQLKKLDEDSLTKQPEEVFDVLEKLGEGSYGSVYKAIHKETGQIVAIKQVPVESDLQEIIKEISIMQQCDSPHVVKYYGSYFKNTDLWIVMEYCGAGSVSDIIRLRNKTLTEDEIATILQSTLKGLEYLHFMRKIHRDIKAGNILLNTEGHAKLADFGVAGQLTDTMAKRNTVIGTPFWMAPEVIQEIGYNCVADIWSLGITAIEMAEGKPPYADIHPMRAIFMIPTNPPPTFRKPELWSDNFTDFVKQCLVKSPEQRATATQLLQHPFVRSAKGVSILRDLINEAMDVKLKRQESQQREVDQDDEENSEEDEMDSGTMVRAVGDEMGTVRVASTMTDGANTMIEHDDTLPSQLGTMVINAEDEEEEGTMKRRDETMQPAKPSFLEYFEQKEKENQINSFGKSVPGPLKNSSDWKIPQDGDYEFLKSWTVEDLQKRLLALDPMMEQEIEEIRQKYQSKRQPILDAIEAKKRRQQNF
Chain of UniProt Q13395 (Q13395 whole entry, looked up): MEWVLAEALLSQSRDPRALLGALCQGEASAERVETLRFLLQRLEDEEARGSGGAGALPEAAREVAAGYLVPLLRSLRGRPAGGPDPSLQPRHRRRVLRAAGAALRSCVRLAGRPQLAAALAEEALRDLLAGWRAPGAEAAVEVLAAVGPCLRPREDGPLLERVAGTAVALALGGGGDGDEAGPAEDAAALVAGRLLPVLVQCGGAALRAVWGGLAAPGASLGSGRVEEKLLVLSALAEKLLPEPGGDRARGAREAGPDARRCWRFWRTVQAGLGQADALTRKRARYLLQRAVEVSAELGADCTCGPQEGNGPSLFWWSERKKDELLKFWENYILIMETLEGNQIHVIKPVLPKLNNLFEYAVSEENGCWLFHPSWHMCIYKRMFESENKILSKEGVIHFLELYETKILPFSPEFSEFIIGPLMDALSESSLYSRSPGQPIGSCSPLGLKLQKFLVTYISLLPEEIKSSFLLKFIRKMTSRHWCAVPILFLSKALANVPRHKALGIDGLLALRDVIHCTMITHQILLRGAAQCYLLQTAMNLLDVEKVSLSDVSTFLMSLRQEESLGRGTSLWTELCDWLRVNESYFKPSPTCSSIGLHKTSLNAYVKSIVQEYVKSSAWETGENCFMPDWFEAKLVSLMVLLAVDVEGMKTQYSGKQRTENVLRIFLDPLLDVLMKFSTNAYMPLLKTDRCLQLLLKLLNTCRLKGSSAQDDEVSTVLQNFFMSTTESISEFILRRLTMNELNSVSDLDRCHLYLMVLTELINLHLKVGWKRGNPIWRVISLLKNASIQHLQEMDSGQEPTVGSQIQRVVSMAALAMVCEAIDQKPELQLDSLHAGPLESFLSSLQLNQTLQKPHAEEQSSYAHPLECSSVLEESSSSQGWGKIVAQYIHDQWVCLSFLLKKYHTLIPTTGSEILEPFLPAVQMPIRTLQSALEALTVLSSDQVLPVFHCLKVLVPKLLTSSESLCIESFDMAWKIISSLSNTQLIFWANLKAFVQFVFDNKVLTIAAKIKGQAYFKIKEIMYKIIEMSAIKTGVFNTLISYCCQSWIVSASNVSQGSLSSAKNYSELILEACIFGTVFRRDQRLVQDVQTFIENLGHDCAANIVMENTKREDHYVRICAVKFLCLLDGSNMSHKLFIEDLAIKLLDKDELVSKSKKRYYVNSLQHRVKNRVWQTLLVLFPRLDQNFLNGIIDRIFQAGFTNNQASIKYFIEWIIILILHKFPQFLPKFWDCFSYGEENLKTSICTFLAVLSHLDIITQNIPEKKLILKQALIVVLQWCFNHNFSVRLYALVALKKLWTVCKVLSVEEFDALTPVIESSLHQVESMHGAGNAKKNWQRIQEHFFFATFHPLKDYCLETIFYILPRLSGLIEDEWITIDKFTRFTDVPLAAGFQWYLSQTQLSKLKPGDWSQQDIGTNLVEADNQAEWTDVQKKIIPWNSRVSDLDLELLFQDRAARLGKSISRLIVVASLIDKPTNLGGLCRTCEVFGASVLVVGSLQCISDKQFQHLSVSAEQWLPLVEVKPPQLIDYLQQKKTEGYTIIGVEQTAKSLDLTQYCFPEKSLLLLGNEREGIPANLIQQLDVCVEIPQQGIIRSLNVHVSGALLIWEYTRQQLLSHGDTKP
Chain of UniProt Q9H2D1 (Q9H2D1 whole entry, looked up): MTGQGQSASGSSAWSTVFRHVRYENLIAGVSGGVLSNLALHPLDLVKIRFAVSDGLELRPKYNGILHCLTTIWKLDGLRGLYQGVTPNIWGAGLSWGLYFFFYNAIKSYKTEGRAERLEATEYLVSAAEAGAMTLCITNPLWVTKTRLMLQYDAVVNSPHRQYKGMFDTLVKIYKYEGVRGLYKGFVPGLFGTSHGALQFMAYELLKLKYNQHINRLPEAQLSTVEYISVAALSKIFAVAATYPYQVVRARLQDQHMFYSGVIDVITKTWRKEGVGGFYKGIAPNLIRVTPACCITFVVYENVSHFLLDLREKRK
Chain of UniProt Q9HBM1 (Q9HBM1 whole entry, looked up): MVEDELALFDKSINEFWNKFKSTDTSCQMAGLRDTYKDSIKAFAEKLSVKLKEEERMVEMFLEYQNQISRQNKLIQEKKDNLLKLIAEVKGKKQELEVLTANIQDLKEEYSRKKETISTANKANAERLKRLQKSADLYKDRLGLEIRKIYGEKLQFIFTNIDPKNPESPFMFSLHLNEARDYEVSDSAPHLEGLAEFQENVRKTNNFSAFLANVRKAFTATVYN

Row | Target | log2 fold change (nilotinib) | log2 fold change [1] | log2 fold change (dasatinib) | log2 fold change [2] | log2 fold change [3] | log2 fold change (quisinostat) | log2 fold change (tipifarnib) | log2 fold change [4] | log2 fold change [5] | log2 fold change [6] | log2 fold change [7] | log2 fold change (vorinostat) | log2 fold change (silmitasertib) | log2 fold change [8] | log2 fold change (entospletinib)
1 | SPC25 (UniProt Q9HBM1) | 0.042 | -0.02 | 0.002 | 0.03 | 0.046 | -0.019 | 0 | -0.01 | 0.002 | 0 | 0.026 | -0.266 (active) | 0 | 0.016 | -0.004
2 | SH3BGRL2 (UniProt Q9UJC5) | -0.001 | -0.001 | 0.077 | -0.019 | -0.033 | -0.029 | 0.013 | 0.009 | -0.04 | 0.032 | -0.003 | 0.153 | -0.011 | 0.099 | 0.04
3 | SRSF9 (UniProt Q13242) | 0.02 | 0.01 | -0.079 | 0.02 | -0.005 | 0.008 | 0.047 | -0.012 | 0.029 | -0.002 | -0.182 | -0.113 | 0.069 | -0.035 | 0.007
4 | SRP54 (UniProt P61011) | 0.039 | 0.006 | -0.021 | 0 | 0.034 | 0.048 | -0.047 | -0.001 | -0.013 | -0.015 | 0.003 | -0.241 (active) | 0.008 | 0.021 | -0.004
5 | TANK (UniProt Q92844) | -0.067 | 0.461 (active) | 0.069 | 0.04 | 0.088 | -0.053 | -0.071 | 0.161 | 0.042 | 0.01 | 0.041 | -0.102 | 0.124 | 0.071 | 0.132
6 | STK26 (UniProt Q9P289) | -0.033 | 0.25 (active) | 0.102 | 0.044 | 0.029 | -0.035 | -0.013 | 0.104 | 0.002 | -0.008 | -0.027 | -0.032 | 0.035 | -0.045 | -0.026
7 | STK4 (UniProt Q13043) | -0.077 | 0.343 | 0.214 | 0.177 | 0.282 | -0.105 | -0.047 | 0.585 (active) | 0.134 | -0.016 | 0.054 | -0.134 | 0.024 | 0.041 | 0.047
8 | TARBP1 (UniProt Q13395) | -0.045 | 0.036 | -0.03 | -0.003 | 0.046 | -0.158 | 0.007 | 0.142 | 0.007 | -0.021 | -0.151 | -0.608 (active) | 0.097 | 0.017 | 0.028
9 | SMG1 (UniProt Q96Q15) | -0.029 | 0.026 | -0.021 | 0.038 | 0.006 | -0.05 | -0.028 | 0.061 | 0 | -0.032 | 0.005 | -0.348 (active) | 0.011 | -0.006 | -0.007
10 | SPHK1 isoform 2 (UniProt Q9NYA1) | 0.03 | -0.034 | -0.007 | -0.071 | 0.025 | 0.084 | -0.058 | -0.028 | -0.005 | 0.052 | 0.091 | -0.408 | 0.089 | -0.167 | 0.032
11 | SLC25A32 (UniProt Q9H2D1) | 0.007 | 0.033 | 0.011 | 0.043 | -0.055 | -0.015 | 0.016 | 0.023 | -0.029 | -0.026 | 0.053 | 0.23 | -0.008 | 0.046 | 0.033
